An excerpt weighted towards active compounds, which were near 4.7% of everything screened.
TRHR PAM = TRH receptor (human) allosteric enhancement. TRHR cells, fluo-8 calcium fluorescence, EC20 TRH enhancement. enhancement, % at 2 µM. 360,000 tested, 0.66% active. AID 493056; in the data active means enhancement above about 30%
Target sequence (P34981 whole entry, looked up): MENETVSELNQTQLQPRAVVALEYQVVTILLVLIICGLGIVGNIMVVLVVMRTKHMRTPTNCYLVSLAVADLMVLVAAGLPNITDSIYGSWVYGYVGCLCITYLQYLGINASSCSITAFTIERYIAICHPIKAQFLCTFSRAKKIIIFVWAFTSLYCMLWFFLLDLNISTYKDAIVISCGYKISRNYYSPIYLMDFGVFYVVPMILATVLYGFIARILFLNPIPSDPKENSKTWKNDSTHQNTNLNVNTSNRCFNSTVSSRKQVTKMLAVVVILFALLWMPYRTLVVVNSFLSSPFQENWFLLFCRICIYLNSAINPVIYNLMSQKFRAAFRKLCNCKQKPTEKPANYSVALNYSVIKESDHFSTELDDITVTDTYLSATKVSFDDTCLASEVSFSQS
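Enhancer read-out: after compound pinning and an initial kinetic agonist-mode read, an EC20 of TRH (10 nM final) was injected and fluo-8 calcium signal (Ex 480/Em 530) followed at 1 s/cycle for 100 cycles in TRHR-expressing cells.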
TRHR agonist = TRH receptor (human) agonism | AID 493084 | activation, % at 2 µM | P34981 | TRHR cells, calcium flux fluo-8, FDSS agonist mode | 360,000 tested, 0.18% active
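In this calcium-flux screen, cells bearing human TRHR are dye-loaded with fluo-8, baselined for 10 cycles, then exposed to library compounds; positive kinetic calcium responses during the agonist phase mark hits, with TRH as control.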
D1 antag = blocks dopamine activation of the human D1 receptor. P21728. HEK293 TREx D1 cells, calcium flux, dopamine EC80; active compounds read low. activity change, negative = inhibition, % at 10 µM. 360,000 tested, 3.2% active. AID 504652; in the data active means activity change below about -30%
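HEK293 T-REx cells expressing inducible, force-coupled D1 receptor; no-wash Ca dye, 30–90 min RT. Cmpd → 180 s read at 1 Hz → EC80 DA → 180 s read.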
D1 potentiator = human D1 dopamine receptor positive modulation; HEK293 TREx D1 cells, calcium flux, dopamine EC20 potentiation; potentiation, % at 10 µM; P21728; 360,000 tested, 0.036% active; in the data active means potentiation above about 30%
D1 ag = human D1 receptor agonism. P21728. HEK293 T-REx D1 cells, calcium flux, agonist mode. activation, % at 2 µM. 360,000 tested, 1% active
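Tetracycline-induced HEK293 TREx D1 cells, force-coupled to calcium signalling, were dye-loaded with a no-wash calcium kit. Compound was pin-added after a 10 s baseline. Fluorescence was read kinetically at 1 cycle/s for 180 s, with calcium rises flagged as agonism.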
Large screens that a line does not name were inactive. Unless noted, no stated cut-off is given here; in the data, active means activation above about 30%; inactive means the rest.

O=C(CCc1ccccc1Cl)Nc1cccc(S(=O)(=O)N2CCCC2)c1	D1 antag -32.5
O=C(c1ccoc1)N1CCC2(CC1)Oc1ccc(Cl)cc1C(=O)C21CC(c2cccnc2)=NO1 (centres undefined)	D1 antag -100
COc1ccc(Cn2c(SCc3ccc(C(=O)NC4CCCC4)cc3)nc3ccncc32)cc1	D1 antag -30.6
Cc1cc(C)cc(C(=O)OCC(=O)Nc2ncccn2)c1	none
CSc1ccc(/C=C2\C(=N)N3N=C(CC(=O)N4CCOCC4)SC3=NC2=O)cc1	none
Cc1ccc(C)c(C2=CSC3=NS(=O)(=O)CCN23)c1	none
COCCn1nnnc1CN(CCc1ccccc1)Cc1cc2ccc(C)cc2[nH]c1=O	D1 antag -38
COc1ccc(NC(C)=O)cc1S(=O)(=O)N(C)Cc1c(C)nn(-c2ccccc2)c1C	D1 antag -33
O=C(CSc1ccc(-c2ccccn2)nn1)NCc1ccc(Cl)cc1	TRHR PAM 32
CC(C)NC(=O)c1sc(=S)n2c1[nH]c(=O)c1ccc(C(=O)NCCc3ccc(Cl)cc3)cc12	D1 antag -58.5
CCc1ccccc1N1CCN(S(=O)(=O)c2ccc(F)c(C)c2)CC1	D1 antag -37
COc1ccc(NC(=O)CSc2oc(-c3cccs3)nc2S(=O)(=O)c2ccc(Br)cc2)c(OC)c1	none
COCCCNCCOCCOc1ccc(Cl)cc1C(C)(C)C	D1 ag 38
Cc1c(/C=N/NC(=O)C(NC(=O)c2ccc3c(c2)OCO3)C(C)C)c2ccccc2n1C (centres undefined)	TRHR PAM 32
COc1ccccc1/C=C/C=C1\Oc2c(ccc(O)c2CN(C)C)C1=O	D1 ag 103
COC(=O)c1ccc(C)c(N(CCO)CCO)c1	D1 antag -43.0
COc1cccc(Cn2c(=O)n(CC3CCC(C(=O)NC(C)C)CC3)c(=O)c3sccc32)c1 (centres undefined)	none
O=C(/C=C/c1ccco1)NC(=S)Nc1cccc([N+](=O)[O-])c1	TRHR PAM 32.3
COc1ccc(Cn2ccc3nc(C)c(C(=O)Nc4ccc(OC)cc4)cc3c2=O)cc1	none
Clc1ccc(CCNc2ncnc3c2c(-c2ccccc2)cn3-c2ccccc2)cc1	none
O=C(CCCCN1CCCCC1)c1ccc2c(c1)Cc1ccccc1-2	D1 antag -36, D1 ag 31
O=c1oc2ccc3ccccc3c2cc1-c1nnc(Nc2ccccc2)s1	none
COc1ccc(-n2nc(C(=O)Nc3cccc(C)n3)c3c4ccccc4n(C)c3c2=O)cc1Cl	none
O=C(NC1=C(Nc2ccc(Cl)cc2)C(=O)c2ccccc2C1=O)c1ccccc1	none
COc1ccccc1NC(=O)C1CCCN(S(=O)(=O)c2ccccc2)C1 (centres undefined)	D1 antag -31
C=CCNC(=O)C1CC(=O)N(c2ccc(OCC(=O)Nc3ccc(OC)cc3)cc2)C1 (centres undefined)	none
O=C(O)c1cccc(OCCN2CCCC2=O)c1	D1 antag -32
CC(C)C(=O)Nc1cccc(-c2csc(-c3ccccc3)n2)c1	none
COc1cc(OC)cc(C(=O)NC(=S)NNC(=O)[C@H]2C[C@@H]2c2ccccc2)c1	D1 ag 88
O=c1[nH]c2cccnc2n1Cc1ccco1	D1 antag -43.2
Cc1nc2ccccc2n1CC(O)COc1ccccc1Cl (centres undefined)	D1 antag -45.8
Cc1cc[n+](CC[n+]2ccc(C)cc2)cc1	none
Cc1ccc(N=Cc2sc(O)c3ccccc23)cc1	TRHR agonist 66.4, D1 antag -39.0, D1 ag 302.2
CCc1ccccc1NC(=O)NC1CC2CCC(C1)N2Cc1cccs1 (centres undefined)	none
